Pf Dd2 growth: Plasmodium falciparum Dd2 growth inhibition | P. falciparum Dd2 growth, SYBR Green, 72 h | Potency, µM (doses to about 28.9 µM), inactives show at the highest dose activity, negative = inhibition, most hits filed as inhibitors | 4.3% of 120,000 active | AID 1347417; active = well fitted inhibition curve with a large enough effect;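 note: plate controls were DMSO vehicle for no effect and reference drug for full effect; nearly all actives have a fitted effect of over 65% in size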
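Infected erythrocytes (Dd2, 0.3% parasitemia, 2.5% hematocrit final) are added to compound in RPMI-1640/Albumax II medium, grown 72 h at 37C in low oxygen, then lysed with saponin/Triton-X containing SYBR Green and read by fluorescence.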
Numbers without * were called inactive; i = inactive; [ ] = dose if it differs, or a comment. Only a selection was taken, and hits are over-represented in it overall. Potency is the fitted concentration of half-maximal effect.

SMILES	Pf Dd2 growth
COc1ccc2c(c1)C(C[C@H]1CN(C(=O)C3CCC3)CC[C@H]1CC(=O)O)=NCC2	i
Cc1ccc2c(c1)-c1cc(C)nn1C(c1cc(Br)ccc1O)N2 (centres undefined)	12.6µM*
CCCN1CCc2[nH]cnc2C12CCN(C(=O)c1cnn3ccccc13)CC2	13.6%
O=C(Cc1cccc(F)c1)N1CC(c2nnc(-c3ccncc3)o2)C2(CCOCC2)C1 (centres undefined)	-0.5%
Cc1ccccc1Nc1c(-c2ccsc2)nc2c(C)cccn12	i
Cc1onc(-c2cnn(C)c2NCc2ccccc2)c1C(=O)N1CCN(CCO)CC1	i
COc1ccc(C(=O)Nc2ccc([C@H]3OCC(=O)N(C)[C@@H]3CO)cc2)cc1	-8.3%[44.1 µM]
Cc1cnc(CCNC(=O)NC(C)(C)C)n1Cc1ccccc1	3.98µM*
Cc1ccc(C2Cn3nnc(C(=O)N4CCC(C(=O)NC(C)c5ccc(F)cc5)CC4)c3CO2)cc1 (centres undefined)	i
Cc1ncccc1C(=O)N1CCC(N2C(=O)C3(CCCC3)C2c2ccccc2)CC1 (centres undefined)	i
CC(=O)Nc1ccc([C@H]2OCC(=O)N(CCN)[C@@H]2CO)cc1	21.0%[44.1 µM]
CC(=O)N[C@H]1[C@H](O)[C@H](O)C[C@@H]1c1ccc(C(F)(F)F)cc1	26.6%[44.1 µM]
Cc1cccc(NC(=O)C2CCCN(S(=O)(=O)c3cccc4nonc34)C2)c1 (centres undefined)	42.1%
Cc1cccc(-c2nn3c(=O)cc(CN4CCN(C(=O)c5ccccc5Br)CC4)nc3s2)c1	-21.1%
O=C(CSc1nc2c([nH]c3ccccc32)c(=O)n1-c1ccc(Cl)cc1)N1CCc2ccccc21	61.2%
Cc1ccc(-c2nnc(C3CN(C(=O)c4ccc(F)c(F)c4)CC34CCOCC4)o2)cc1 (centres undefined)	1.9%
CNC(=O)CCn1ncc2cc(OCc3ccccc3-c3ccsc3)ccc21	6.31µM*
COc1ccc(CN2C(=O)[C@@H]3C[C@@H](O)CN3C3(CN(Cc4cccc(OC)c4)C3)C2=O)cc1	i
COc1ccc(CN2C(=O)COC[C@@H]2[C@H](O)c2ccc(NC(C)=O)cc2)cc1	13.4%[44.1 µM]
O=C(NCCc1noc(C2CC2)n1)c1ccoc1	35.3%
O=C1CO[C@H]2CCN(Cc3ccncc3)CC[C@@H]2N1Cc1c[nH]c2ccccc12	-23.4%[44.1 µM]
CC(C)NC(=O)N1Cc2ccccc2OC2(CCN(C(=O)c3ccc4[nH]ccc4c3)CC2)C1	10µM*
COc1ccc(CCC(=O)NCCC2CCN(C(=O)Nc3cc(F)cc(F)c3)CC2)cc1	-17.7%
Cn1nc(C(=O)N2C[C@@H](Oc3cccnc3)C[C@H]2C(=O)N2CCOCC2)c2ccccc21	14.3%
CCc1ccccc1S(=O)(=O)N1CCN(C2CCN(CCC(C)C)C2=O)CC1 (centres undefined)	10µM*
SMILES	Pf Dd2 growth
O=C(C[C@@H]1CCNC[C@@H]1Cc1cc(CC2CCCCC2)on1)NCc1ccco1	i
Cc1ccc(-n2c(SCC(=O)Nc3cccc(Cl)c3)nc3n[nH]c(C)c3c2=N)cc1	12.6µM*
CCc1ccccc1NC(=O)c1cc(S(=O)(=O)NC2CCCC2)ccc1F	-1.4%
Cc1ccc(NC(=O)NCC2CCN(Cc3cccc(Cl)c3)CC2)cc1Cl	10µM*
COc1nc2c(cc1CNC(=O)C1CC1(C)C)C(=O)N(C1CCCC1)C2 (centres undefined)	-16.9%
CC(C)Oc1cccc(-c2nnc(CCC(=O)NC3CCCCC3)c(=O)[nH]2)c1	-7.5%
COCCC(=O)N1CCCCCC1CN1CCOCC1 (centres undefined)	-16.4%
Clc1ccccc1CSc1nc(NCCc2ccccc2)c2ccccc2n1	11.2µM*
CCCS(=O)(=O)N1CC[C@H](c2nc(C)no2)[C@H](NC(=O)C2CC2)C1	-23.8%[5.79 µM]
Cc1noc(C)c1CNCC1(COc2cccnc2)C[C@@H](O)[C@@H](O)C1 (some centres undefined)	-23.4%[44.1 µM]
CC1CCc2c(sc(NC(=O)CCCOc3ccccc3)c2C(N)=O)C1 (centres undefined)	30.3%
O=C(c1cc[nH]c(=O)c1)N1CCCn2ccnc2C1c1ccccc1 (centres undefined)	-10.4%
O=C(Nc1ccccc1F)N1CCC(N2C(=O)C3(CCCCC3)C2c2ccccc2)CC1 (centres undefined)	i
COc1cccc(N2C(=O)NC(=NC3CCCC3)C23CCCN(CCC(C)C)C3)c1 (centres undefined)	12.6µM*
CCNC(=O)N1Cc2[nH]cnc2C[C@H]1C(=O)NCc1ccccc1	-12.5%[44.1 µM]
COCCOc1cc(C)c2c(c1C)C[C@H](C(C)C(=O)N1CCC(O)CC1)CC2 (some centres undefined)	-4.7%[44.1 µM]
O=C(c1ccccc1)N1CCN2C(=O)N(Cc3ccccn3)C[C@H]2C1	i
COc1ccc(Cl)cc1NC(=O)CN1C(=O)NC2(CCCCC2)C1=O	i
COc1ncccc1-c1cnc2n[nH]c(-c3ccc4c(c3)OCO4)c2n1	i
CC1CCN(S(=O)(=O)c2cn(CC(=O)Nc3ccc(F)cc3)c(=O)c3ccccc23)CC1	i
Cc1cc(C)cc(NC(=O)c2sc3nc(-c4ccccc4)cn3c2C)c1	6.6%
CN(C)c1ccc(CN2CCCC(COc3ccccc3C(=O)N3CCCC3)C2)cc1 (centres undefined)	-1.3%
OC[C@@H]1O[C@H](CNCc2ccc(F)cc2)[C@H](N2CCCC2)[C@@H]1O	i
CC(C)c1ccc(NC2=N[C@H]3[C@@H](O)[C@H](O)C[C@H](C(=O)NCCN4CCOCC4)[C@H]3S2)cc1	-15.0%
Cc1cc(C)nc(N2C[C@H]3OC(=O)N(CCc4ccc(F)cc4)[C@H]3C2)n1	4.6%
SMILES	Pf Dd2 growth
CCC(=O)NC[C@H]1O[C@H](Cc2cc(COc3ccccc3)on2)CC[C@@H]1O	-15.2%[44.1 µM]
CCOC(=O)c1ccc(NC(=O)C2CCCN(c3ncnc4onc(-c5ccc(F)cc5)c34)C2)cc1 (centres undefined)	8.91µM*
COc1cccc(CC(=O)N2CCC3(CC2)CC(N(C(=O)NC(C)C)C2CC2)CCO3)c1 (centres undefined)	17.2%
O=[S+]([O-])(c1cccc(C(F)(F)F)c1)N1CC(Oc2ccc(F)cc2F)C1	13.1%
CCOC(=O)c1cc(-c2ccc(C)cc2)n(CCC(=O)Nc2ccc(C(C)C)cc2)c1C	8.91µM*
COc1cc2nc(Nc3cccc(F)c3)nc(N)c2cc1OC	2.24µM*
Cc1nn(C(=O)c2ccccc2)c(C)c1Sc1ccc(Cl)cc1	11.2µM*
COc1ccc(OC)c(CNC(=O)c2c(C)sc3ccn(C)c(=O)c23)c1	i
CN(CC1CCOC1)S(=O)(=O)c1ccccc1F (centres undefined)	49.5%[5.79 µM]
O=C(CC1COCCN1C(=O)c1cc(F)ccc1F)NCc1cccnc1 (centres undefined)	8.8%
Cc1ccc(Cl)cc1NC(=O)C1CCC(CNS(=O)(=O)c2cccc3nsnc23)CC1 (centres undefined)	3.55µM*
COCCN1C(=O)c2ccccc2C(C(=O)Nc2nnc(COC)s2)C12CCCCC2 (centres undefined)	-26.0%
Cc1ccc(CNC(=O)Cn2c(-c3ccccc3)nc(C)c(CCO)c2=O)cc1	7.4%
O=C(Nc1ccc(F)c(Cl)c1)N1CCC2(CC1)SCC(=O)N2Cc1ccco1	-22.4%
COCC(=O)NC[C@H]1CCN(S(C)(=O)=O)C[C@H]1N(C)C	12.4%
COCCC(=O)N1CCC2(CC1)NCCc1c2[nH]c2ccccc12	-18.7%
CC(=O)N1Cc2ccccc2OC2(CCN(C(=O)c3cccc4[nH]ccc34)CC2)C1	-14.3%
COC1CN(C2CCN(C(=O)c3cnccn3)CC2)C12CCOCC2 (centres undefined)	-4.9%
COC(=O)N1CCC2(C1)C(=NC1CCCCC1)NC(=O)N2c1cccc(OC)c1 (centres undefined)	4.5%
CN(C)C(=O)N1CCN(c2cc(Cl)ncn2)C(=O)C1	0.3%[44.1 µM]
O=C(c1cccc(-c2ncc[nH]2)c1)N1CCCC(O)(CN2CCCC2)C1 (centres undefined)	9.8%

Source: PubChem BioAssay (National Center for Advancing Translational Sciences (NCATS))
